{"source": "the supplement of paper PMC5373622", "about": "“Screening for AMPA receptor auxiliary subunit specific modulators” (PLoS ONE, 2017)", "note": "Values without a mark were called inactive."}
{"tested_on": "GRIA2", "experiment": "glutamate-evoked VSD slope (GluSlope), % of maximal glutamate response; higher = potentiation (PAM), active = hit call of the paper", "conditions": "10 µM; glutamate: EC50 (3-4 uM); clone: A2R-stg (HEK293 GluA2flip(R) + stargazin)", "protocol": "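lower means inhibition (NAM); Primary voltage-sensitive dye (FLIPR Blue) screen on TetON HEK293 cells expressing GluA2flip(R) with stargazin (A2R-stg). Compound at 10 uM was preincubated for 290 s, then about EC50 glutamate (3-4 uM) was added; fluorescence was read on an FDSS at 1 Hz. GluSlope is expressed as % of the mean maximal-glutamate (1 mM) slope after vehicle subtraction. Hits deviated more than 3 SD from the plate EC50-glutamate wells. One well per compound.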", "units": {"glutamate-evoked VSD slope": "%"}}
{"compound": "Cc1ccccc1OCC(=O)Nc1cc(C(=O)N2CCCC2)cn(C)c1=O", "glutamate-evoked VSD slope": 58.2}
{"compound": "Cc1ccc(-n2nc3c(c2-n2cccc2)CN(C(=O)c2cnccn2)C3)cc1C", "glutamate-evoked VSD slope": 61.4}
